Hit rate of the full screen: of about 4,900 compounds, about 2,000 (41%) were called active.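 How the source made its calls: active means thallium signal drop beyond 5 SD of the untreated control mean, on both duplicate plates; inactive means the rest.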 So high a share suggests a set chosen from earlier hits. These entries were drawn from the full list.
Assay: thallium flux in non-induced HEK293 cells, confirmation, counter-screen for KCNK9 inhibitor project, cell-based, second counter screen, non-induced KCNK9-HEK293 (AID 492997);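 on inhibition: plate controls were buffer only IC0 wells for no effect and SID17386958 at its maximal inhibitory level for full effect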
Conditions: non-induced KCNK9-HEK293, FluxOR thallium flux, at 10 µM; active compounds read high

| Structure (SMILES) | inhibition |
| --- | --- |
| Oc1ccc(/C=N/Nc2nc(-c3ccccc3F)nc3ccccc23)c(O)c1 | 32% (active) |
| CCOc1ccc(CN(Cc2ccco2)C(c2cccs2)c2nnnn2C(C)(C)C)cc1 (centres undefined) | 41% (active) |
| Cc1cccc(N(C)C(=O)CN2C(=O)COc3ccc(S(=O)(=O)N4CCCCCC4)cc32)c1 | inactive |
| O=C(Cn1cc(C(=O)c2cccs2)c2ccccc21)NCc1cccs1 | 29.5% (active) |
| CCN(CC)S(=O)(=O)c1ccc(N(C)Cc2ccc(C(F)(F)F)cc2)nc1 | 39.5% (active) |
| Cc1ccc(-c2csc(NCCc3nc4cc(Cl)c(Cl)cc4n3CCOCCO)n2)cc1 | 36% (active) |
| O=C(Nc1ccc(Oc2ccccc2)cc1)c1ccco1 | 39.5% (active) |
| Cc1cc(Oc2ccc(Cl)cc2)nc(SCC(=O)c2ccccc2)n1 | 28% (active) |
| Cc1c(C(=O)Nc2ccccn2)oc2ccc(Br)cc12 | 29.5% (active) |
| CC1=NN(c2cccc(Cl)c2)C(=O)C12CC(C)=C(C)CS2 (centres undefined) | 40.5% (active) |
| O=C(NNc1ccccc1Cl)C(O)(c1cccc(C(F)(F)F)c1)c1cccc(C(F)(F)F)c1 | inactive |
| O=C(COC(=O)c1ccccc1)Nc1ccccc1Sc1ccccc1 | 34.5% (active) |
| CCn1cnc2scc(-c3ccc(C)c(C)c3)c2c1=O | inactive |
| Cc1ccccc1N1CCN(Cc2nc(Cc3ccccc3F)no2)CC1 | inactive |
| COC(=O)c1sc(-c2ccc(C(C)(C)C)cc2)cc1NC(=O)/C=C/C(=O)O | inactive |
| Clc1ccc(CSc2nnc(/C=C/c3ccccc3)o2)c(Cl)c1 | inactive |
| O=S(=O)(c1ccc(F)cc1)N1CCN(Cc2ccccc2C(F)(F)F)CC1 | inactive |
| O=C(COc1ccc(Cl)cc1Cl)N/N=C/c1ccccn1 | inactive |
| O=C(Nc1ccccc1[N+](=O)[O-])C1C(c2ccccc2)=C1c1ccccc1 | 26% (active) |
| Cc1nn(CC(=O)Nc2nc3ccccc3s2)c(C)c1[N+](=O)[O-] | 33.5% (active) |
| CCCC(=O)n1nc(NCc2ccc(OC)cc2)nc1NCc1ccc(OC)cc1 | inactive |
| CC(C)(C)C1CCC(C(=O)NCC(c2cccs2)N2CCOCC2)CC1 (centres undefined) | inactive |

| Structure (SMILES) | inhibition |
| --- | --- |
| Cc1ccc(C2=NN(C)c3nc4ccccc4n3C2)cc1 | inactive |
| COC(=O)c1cc(NC2c3ccccc3C(=O)N2c2ccc(Cl)cn2)cc(C(=O)OC)c1 (centres undefined) | 28.5% (active) |
| CCc1ccccc1NC(=O)/C(=C/c1ccccc1)c1ccccc1 | 51.5% (active) |
| CCOc1ccc(OCc2ccc(C(=O)Nc3cccc(C)n3)o2)cc1 | inactive |
| CC(C)C(=O)Nc1cccc(NC(=S)NC(=O)C(c2ccccc2)c2ccccc2)c1 | 24% (active) |
| COc1ccc(CCNC(=O)c2ccccc2OCc2ccccc2)cc1 | 40% (active) |
| Cc1ccc(N2CCN(S(=O)(=O)c3ccc(F)cc3)CC2)c(C)c1 | inactive |
| Cc1cccc(NC(=O)CN2CCCN(S(=O)(=O)c3ccc(Br)s3)CC2)c1 | 39.5% (active) |
| Cc1cc(Cl)ccc1C(=O)C1CCCN(C(=O)CCN2CCCO2)C1 (centres undefined) | inactive |
| O=C1/C(=C/c2ccc3c(c2)OCO3)CCC/C1=C\c1ccc2c(c1)OCO2 | inactive |
| COc1ccc(/C=C2\CCc3ccccc3C2=O)c(OC)c1OC | inactive |
| CCC/C=C(\CCC)C(NC(=O)Cc1ccccc1)c1ccc(C(=O)OC)cc1 (centres undefined) | 53% (active) |
| CCCCCn1c(=O)c(C(=O)OCC)c(Cl)c2ccccc21 | 40.5% (active) |
| Cc1ccc2c(c1)N(C(=O)CCC(=O)N1CCc3ccccc3C1)CCO2 | inactive |
| CCOc1ccc(C2c3[nH]c4ccccc4c3CCN2Cc2cccn2-c2ncccn2)cc1 (centres undefined) | 25.5% (active) |
| CCCN1C(=O)C(Cc2nc3ccccc3c(=O)n2-c2ccccc2)c2cc(C)ccc21 (centres undefined) | 37.5% (active) |
| CN(CCOc1ccccc1)C(=O)c1cc(COc2c(F)cccc2F)on1 | inactive |
| COc1ccc(CCNc2ncnc3c2nnn3Cc2ccccc2)cc1 | inactive |
| Cc1ccccc1CSCCNC(=O)c1ccc(N(C)S(=O)(=O)c2ccccc2)cc1 | inactive |
| C=CCN(N=Nc1cccc([N+](=O)[O-])c1)c1cccc([N+](=O)[O-])c1 | 39% (active) |
| Cc1[nH]c2ccccc2c1CCN(Cc1cccs1)C(=S)NC(C)(C)C | inactive |
| Fc1cccc(Cl)c1CSc1ccc(-c2ccco2)nn1 | 32% (active) |

| Structure (SMILES) | inhibition |
| --- | --- |
| C/C(=N\NC(=S)Nc1ccc(C)cc1)c1cc2ccccc2o1 | inactive |
| CCCCOC(=O)CCCc1ccc([N+](=O)[O-])cc1[N+](=O)[O-] | inactive |
| CCCCN(CC)C(=O)C1CCCN(S(=O)(=O)c2cccc3nsnc23)C1 (centres undefined) | inactive |
| CCCCCCCCCCOC(=O)Cn1c(COc2ccc(C)cc2)[n+](C)c2ccccc21 | inactive |
| CN(C)c1ccc(C(CNC(=O)c2ccc(F)cc2)c2c[nH]c3ccccc23)cc1 (centres undefined) | 39% (active) |
| Cc1cc2ccccn2c1C(=O)c1cccc(F)c1 | inactive |
| CCOC(=O)C(C)Sc1nc2ccccc2c(=O)n1CC1CCCCC1 (centres undefined) | 31.5% (active) |
| CCOC(=O)c1c(NC(=O)CSc2cn(CC)c3ccccc23)sc2c1CCC2 | inactive |
| O=C(Nc1cc(Cl)cc(Cl)c1)C(NCCCO)c1ccccc1 (centres undefined) | 29% (active) |
| CCC1=NN(C(=O)Cc2ccc([N+](=O)[O-])cc2)C(O)(c2ccc(Br)cc2)C1 (centres undefined) | 28.5% (active) |
| CCc1cccc(C)c1N(C(=O)Cn1c(CO)nc2ccccc21)C(C)COC (centres undefined) | 33% (active) |
| CCOc1ccccc1NC(=O)C12CC3CC(C1)CC(c1ccc(C)cc1)(C3)C2 | inactive |
| COc1ccc(C(=O)C2CCCN(Cc3ccc4nonc4c3)C2)c(C)c1 (centres undefined) | inactive |
| CCOC(=O)C1=C(C)Nc2sc(C(=O)c3ccc(Br)cc3)c(N)c2C1c1ccc(C(=O)OC)cc1 (centres undefined) | 32.5% (active) |
| CCc1nnc(NS(=O)(=O)c2ccc(NC(=S)NC(=O)/C=C/c3cccs3)cc2)s1 | inactive |
| O=C(Nc1nnc(SCc2ccc(Cl)cc2Cl)s1)C1COc2ccccc2O1 (centres undefined) | inactive |
| COc1ccc(NC(=O)CN(C)CC(=O)Nc2cccc(C(F)(F)F)c2)cc1 | inactive |
| O=C1N=C2SCCN2/C1=C\c1c(Cl)cccc1Cl | inactive |
| c1ccc(C(c2ccccc2)N2CCN(Cc3nnnn3C3CCCCC3)CC2)cc1 | 29% (active) |
| Cc1ccc(S(=O)(=O)N2CCN(C(=O)COC(=O)c3c(C)cc(C)cc3C)CC2)c(C)c1 | inactive |
